Structures are written as SMILES. About 3,300 (8.5%) of roughly 39,000 compounds were called active. The entries come from a sample that favours actives as a whole.

The assay concerns HepG2. Description: cytotoxicity call (relative viability < 0.9). The conditions noted are these: 10 µM.
For `CC(=O)N[C@H]1C(=O)NC(=S)N(c2ccccc2)C1=O`, the cytotoxicity call is “inactive”.

Consider `[N-]=[N+]=NCc1ccccc1C[C@@]1(C(=O)NCCN2CCOCC2)N=C(c2ccc(OCCCO)cc2)O[C@@H]1c1ccccc1N=[N+]=[N-]`, for which the cytotoxicity call is “active”.

As for `C=CCN1CCC23c4c5ccc(O)c4OC2C(=O)CCC3(O)C1C5.Cl` (stereo not drawn), the cytotoxicity call was “inactive”.

For `N#[N+]CC(=O)OC[C@H](N)C(=O)O`, the cytotoxicity call is “inactive”.

In the case of `O=C(O)C[C@@H]1CC[C@H]2NC[C@H](O)COC[C@@H]2O1`, the cytotoxicity call is “inactive”.

For the compound `NNc1ccn([C@@H]2O[C@H](CO)[C@@H](O)[C@H]2O)c(=O)n1`, the cytotoxicity call is “inactive”.

Turning to `[N-]=[N+]=NCc1ccccc1C[C@]1(C(=O)NCc2ccccc2)N=C(c2ccc(OCCCO)cc2)O[C@H]1c1ccccc1N=[N+]=[N-]`, the cytotoxicity call is “active”.

Consider `NCCc1ccncc1`, for which the cytotoxicity call was “inactive”.

For `COC(=O)C[C@](O)(CCC(C)(C)O)C(=O)O[C@@H]1C(OC)=C[C@]23CCCN2CCc2cc4c(cc2[C@H]13)OCO4`, the cytotoxicity call is “active”.

With `COC1=CC2C3Cc4ccc(OC)c(O)c4C2(CCN3C)CC1=O` (stereo not drawn), the cytotoxicity call was “inactive”.

Regarding `CN(C)C(=O)Oc1cccc([N+](C)(C)C)c1.[Br-]`, the cytotoxicity call was “inactive”.

As for `O=C1NCc2cnnn2-c2ccccc21`, the cytotoxicity call is “inactive”.

For the compound `Cc1ccnc(N2CCNCC2)c1`, the cytotoxicity call is “inactive”.

Regarding `O=C(O)CN1C[C@@H]2C(NC(=O)c3ccno3)[C@H]2C1` (stereo partly drawn), the cytotoxicity call was “inactive”.

On to `CNc1ccccc1C(=O)O`, for which the cytotoxicity call was “inactive”.

With `CCC1CN2CCC1CC2C(O)c1ccnc2ccc(OC)cc12` (stereo not drawn), the cytotoxicity call was “active”.

`O[C@H]1[C@H](O)[C@@H](O)CO[C@H]1NCCc1ccccc1`: the cytotoxicity call is “inactive”.

For `CN1CCc2cc3c(cc2[C@@H]1O)OCO3`, the cytotoxicity call is “inactive”.

Take `NCCO.NCCO.O[AsH]O[AsH]O` (stereo not drawn): the cytotoxicity call is “active”.

Regarding `Cl.O=C1CCC2(O)C3Cc4ccc(O)c5c4C2(CCN3CC2CC2)C1O5` (stereo not drawn), the cytotoxicity call is “inactive”.

`O=C(c1ccno1)N1C[C@@H]2CCN[C@@H]2C1`: the cytotoxicity call was “inactive”.

In the case of `O=C(O)C(Cl)Cl.[NaH]`, the cytotoxicity call is “inactive”.

With `CCCCC(=O)N1C[C@@H]2CCNC[C@@H]21`, the cytotoxicity call is “inactive”.

For `C[C@@H]1CN([C@H](C)CO)C(=O)CCCn2cc(nn2)CO[C@@H]1CN(C)C(=O)Oc1ccc2ccccc2c1`, the cytotoxicity call was “inactive”.

Regarding `Cc1cc[n+](C)cc1`, the cytotoxicity call is “inactive”.

Turning to `COc1cccc(C2(N)CCCC2)c1`, the cytotoxicity call is “inactive”.

For `Clc1ccc(Cl)cc1`, the cytotoxicity call is “inactive”.

On to `CC(C)(C)c1o[nH]c(=O)c1C[C@@H](N)C(=O)O`, for which the cytotoxicity call was “inactive”.

For `C[C@@H]1CN([C@H](C)CO)C(=O)CCCn2nncc2CO[C@H]1CN(C)C(=O)Oc1cccc2ccccc12`, the cytotoxicity call is “inactive”.

Take `CC(C)=CCCC1(C)C=Cc2c(O)c3c(c(CC=C(C)C)c2O1)OC12C(=CC4CC1C(C)(C)OC2(CC=C(C)C(=O)O)C4=O)C3=O` (stereo not drawn): the cytotoxicity call was “active”.

Take `O=[N+]([O-])c1ccc(N(CCO)CCO)c2c1no[n+]2[O-]`: the cytotoxicity call was “active”.

Consider `O=C1COC2(CNC2)CN1`, for which the cytotoxicity call is “inactive”.

Consider `O=[N+]([O-])c1ccc2c3c(cccc13)CC2`, for which the cytotoxicity call was “inactive”.
